Screening results: PubChem BioAssay, several laboratories
ugtP null kill = growth inhibition of S. aureus ugtP deletion strain; S. aureus RN4220 ugtP deletion, OD600 growth, 16 h; growth inhibition, % (no concentration beside the values); 330,000 tested, 0.54% active; AID 1259309; in the data active = growth inhibition above about 68%
Sa RN4220 lethal = kills Staphylococcus aureus RN4220. inhibition, % (concentration not given with the values). 330,000 tested, 0.33% active. AID 1259311. S. aureus RN4220 growth, OD600, 16 h; in the data active = inhibition above about 85%
TcdB GH inh = inhibitors of Clostridioides difficile toxin B glycohydrolase; 350,000 tested, 0.24% active; AID 652162; inhibition, % at 9.99 µM; TcdB glycohydrolase enzymatic assay, plate reader; in the data active = inhibition above about 10%
Target sequence (P18177 whole entry, looked up): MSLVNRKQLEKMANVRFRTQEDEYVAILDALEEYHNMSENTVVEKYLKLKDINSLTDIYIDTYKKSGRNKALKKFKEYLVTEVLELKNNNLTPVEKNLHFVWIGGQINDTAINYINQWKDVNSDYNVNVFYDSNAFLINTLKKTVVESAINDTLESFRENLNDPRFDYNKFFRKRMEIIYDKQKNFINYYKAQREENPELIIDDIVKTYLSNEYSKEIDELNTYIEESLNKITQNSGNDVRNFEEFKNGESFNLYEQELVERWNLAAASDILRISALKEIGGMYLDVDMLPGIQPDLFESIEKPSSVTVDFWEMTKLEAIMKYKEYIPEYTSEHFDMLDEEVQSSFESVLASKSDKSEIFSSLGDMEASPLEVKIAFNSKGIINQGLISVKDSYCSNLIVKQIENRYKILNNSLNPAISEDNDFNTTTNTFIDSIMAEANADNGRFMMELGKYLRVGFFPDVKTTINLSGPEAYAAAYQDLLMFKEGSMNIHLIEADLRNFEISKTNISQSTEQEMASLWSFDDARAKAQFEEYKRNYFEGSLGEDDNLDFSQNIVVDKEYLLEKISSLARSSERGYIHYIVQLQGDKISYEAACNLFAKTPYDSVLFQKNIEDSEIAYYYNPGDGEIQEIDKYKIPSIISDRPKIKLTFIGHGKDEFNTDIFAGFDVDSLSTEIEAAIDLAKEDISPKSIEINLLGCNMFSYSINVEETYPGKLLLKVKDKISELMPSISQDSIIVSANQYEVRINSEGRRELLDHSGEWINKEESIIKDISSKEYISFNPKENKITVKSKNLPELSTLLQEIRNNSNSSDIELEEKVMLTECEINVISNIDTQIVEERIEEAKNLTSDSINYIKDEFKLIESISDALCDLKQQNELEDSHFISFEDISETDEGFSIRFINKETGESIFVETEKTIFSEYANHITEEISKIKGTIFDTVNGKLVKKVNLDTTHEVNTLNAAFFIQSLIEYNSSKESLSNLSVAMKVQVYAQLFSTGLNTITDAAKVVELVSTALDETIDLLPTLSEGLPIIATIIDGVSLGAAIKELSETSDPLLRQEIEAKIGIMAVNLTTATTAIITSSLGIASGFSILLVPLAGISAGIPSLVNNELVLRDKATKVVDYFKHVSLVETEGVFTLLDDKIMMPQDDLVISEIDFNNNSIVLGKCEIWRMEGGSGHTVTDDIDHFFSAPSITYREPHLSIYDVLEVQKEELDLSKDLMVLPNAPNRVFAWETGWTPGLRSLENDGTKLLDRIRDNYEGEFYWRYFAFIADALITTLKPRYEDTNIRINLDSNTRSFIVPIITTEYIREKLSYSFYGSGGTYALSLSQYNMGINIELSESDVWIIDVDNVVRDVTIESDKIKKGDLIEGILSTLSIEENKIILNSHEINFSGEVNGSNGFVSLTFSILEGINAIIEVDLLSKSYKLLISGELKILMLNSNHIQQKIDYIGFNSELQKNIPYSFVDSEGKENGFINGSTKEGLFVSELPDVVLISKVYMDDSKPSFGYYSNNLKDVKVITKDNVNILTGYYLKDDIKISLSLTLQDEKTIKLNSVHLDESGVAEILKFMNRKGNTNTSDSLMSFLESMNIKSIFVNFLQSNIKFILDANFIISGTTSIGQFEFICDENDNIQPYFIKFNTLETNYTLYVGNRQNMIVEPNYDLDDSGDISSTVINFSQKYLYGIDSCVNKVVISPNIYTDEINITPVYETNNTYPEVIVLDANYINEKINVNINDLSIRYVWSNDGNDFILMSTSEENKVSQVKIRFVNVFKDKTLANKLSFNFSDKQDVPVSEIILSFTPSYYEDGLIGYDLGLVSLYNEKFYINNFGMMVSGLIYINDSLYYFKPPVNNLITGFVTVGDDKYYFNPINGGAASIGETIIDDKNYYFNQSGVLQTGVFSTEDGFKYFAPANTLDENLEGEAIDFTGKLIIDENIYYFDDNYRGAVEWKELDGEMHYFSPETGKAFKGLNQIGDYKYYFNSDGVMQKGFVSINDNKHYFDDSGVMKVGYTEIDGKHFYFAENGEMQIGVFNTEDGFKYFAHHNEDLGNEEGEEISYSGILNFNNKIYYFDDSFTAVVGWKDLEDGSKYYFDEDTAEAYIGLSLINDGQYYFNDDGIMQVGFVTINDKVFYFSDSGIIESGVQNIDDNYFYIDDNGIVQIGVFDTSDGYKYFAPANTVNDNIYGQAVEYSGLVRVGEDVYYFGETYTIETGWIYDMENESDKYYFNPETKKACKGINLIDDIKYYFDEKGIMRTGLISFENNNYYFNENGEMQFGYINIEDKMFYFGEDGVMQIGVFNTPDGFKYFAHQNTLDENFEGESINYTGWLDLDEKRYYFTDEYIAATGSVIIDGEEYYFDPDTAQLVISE
Mtb hypoxia inh = inhibitors of hypoxia-regulated fluorescent reporter in Mycobacterium tuberculosis. M. tuberculosis hypoxia-regulated fluorescent reporter, fluorescence. fluorescence inhibition, % (concentration not given with the values). 300,000 tested, 0.1% active; in the data active = fluorescence inhibition mostly above about 23%, no sharp cut-off; inactive = mostly below about 17%
MazEF act = activators of E. coli MazEF toxin-antitoxin RNase; activation, % at 20 µM; FAM/BHQ RNA-DNA oligo cleavage fluorescence, 5 h; 350,000 tested, 0.32% active; AID 504720; in the data active = activation above about 50%
PfHsp40 rescue = restores yeast growth despite PfHsp40 toxicity; S. cerevisiae expressing PfHsp40, growth rescue, ATP luminescence; growth rescue, % at 12.5 µM; 340,000 tested, 0.68% active; AID 504582; in the data active = growth rescue above about 28%, passing the limit was not always enough;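 note: yeast W303a lacking pdr1 and pdr3 grown in galactose medium; growth measured after three days at 30 °C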
A number is an active result; i = inactive; nt = not tested or not shown; + = active, no number. Shown are actives, neighbours in structure and some others; about 1.3% of the full set was active somewhere.

SMILES	ugtP null kill	Sa RN4220 lethal	TcdB GH inh	Mtb hypoxia inh	MazEF act	PfHsp40 rescue
CN1C(=O)/C(=C/c2ccc(N3CCCCCC3)o2)C(=O)NC1=S	i	i	nt	44.9	i	i
CCN1/C(=C/C=C/C=C/C=C/c2sc3ccccc3[n+]2CC)Sc2ccccc21	98	92	i	i	i	i
CC(C)Oc1cc(C(=O)N2CCC(N3CCCCC3)CC2)ccc1Nc1nnc(Cl)c(Nc2ccccc2S(C)(=O)=O)n1	nt	nt	nt	nt	i	i
N=C1SC(c2ccccc2)C(=O)N1c1ncc(Cc2ccccc2Cl)s1 (configuration not stated)	90	i	nt	i	i	i
COC(=O)Cc1cc(=O)n(-c2ccccc2)[nH]1	i	i	i	i	i	51
Cc1ccc2nc(N3CCN(c4cccc(C)c4C)CC3)c3nnnn3c2c1	i	i	nt	i	i	i
[O-][n+]1c2ccccc2[n+]([O-])c2cc(O)ccc21	i	i	i	41.8	i	i
Cc1c(NS(=O)(=O)c2ccc(Br)cc2)c(=O)n(-c2ccccc2)n1C	i	i	i	i	i	i
C[C@H]1c2cccc(O)c2C(O)=C2C(=O)[C@]3(O)C(O)=C(C(N)=O)C(=O)[C@@H](N(C)C)C3[C@@H](O)C21 (some centres not stated)	nt	nt	i	nt	i	i
CCOC(=O)C(O)(NC(=O)c1cccnc1)C(F)(F)F (configuration not stated)	i	84	nt	nt	i	i
CCCCN(Cc1ccccc1)c1ncnc2nc[nH]c12	i	i	nt	i	i	i
O=S(OCCN1CCCC1)C(c1ccccc1)c1ccccc1 (configuration not stated)	i	i	i	i	i	i
COc1ccccc1NC(=O)c1cc2cc(Br)ccc2cc1O	100	99	i	i	i	i
Cc1c2cc(O)c(=O)cc-2oc2cc(O)c(O)cc12	i	i	i	i	410	i
Cc1ccc(C=NNC(=O)c2nnn(-c3nonc3N)c2-c2cccs2)cc1	i	i	nt	i	nt	nt
S=C(NCc1ccco1)Nc1ccc(Oc2ccc(Cl)cc2)cc1	i	i	i	i	i	194.3
COc1ccc(C)cc1N(CC(=O)NN=Cc1ccccc1C(=O)O)S(=O)(=O)c1ccccc1	i	i	nt	i	nt	nt
Cc1nc2ccc(NC(=O)c3cccs3)cc2c(=O)n1Cc1ccc(Cl)cc1	i	i	nt	i	i	31
COc1ccc(CCNc2c3ccccc3nc3ccccc23)cc1OC	93	i	i	i	i	i
Cc1ccc(C)c(N2CCN(S(=O)(=O)c3ccc4c(c3)NC(=O)CC(=O)N4)CC2)c1	90	i	i	i	i	i
CN(CC(Cc1ccccc1)N(CCN(CCc1ccccc1)N=O)N=O)N=O (configuration not stated)	i	i	nt	i	nt	nt
COC(=O)C[C@H]1CC[C@@H](NC(=O)c2ccccc2)[C@H](CO)O1	nt	nt	i	nt	nt	nt
Cc1cnc(C(=O)OCC(=O)Nc2cccc(C)c2C)cn1	i	i	i	i	i	i
CCCCCCSc1ccc([C@H]2N[C@@](CC(C)C)(C(=O)OC)[C@H]3C(=O)N(C)C(=O)[C@@H]23)cc1	i	i	i	i	i	47
CCN1/C(=C/C=C/c2sc3ccccc3[n+]2CC)Sc2ccccc21	nt	nt	nt	nt	i	254
SMILES	ugtP null kill	Sa RN4220 lethal	TcdB GH inh	Mtb hypoxia inh	MazEF act	PfHsp40 rescue
COc1ccc(COC[C@@]23Oc4ccccc4[C@@H](NC(=S)N2C)[C@H]3CO[Si](C)(C)C(C)(C)C)cc1	nt	nt	i	nt	nt	nt
N#CCCN(C(=O)Nc1ccccc1)c1ccccc1	i	i	nt	nt	i	66
CCOn1c(=O)c(-c2cc3ccccc3o2)[n+]([O-])c2ccccc21	i	i	i	i	741	i
Cc1ccc(SCCNC(=S)Nc2ccc(C)c(C)c2)cc1	i	i	nt	i	i	96.5
Cc1[nH]n(-c2ccc(Br)cc2)c(=O)c1/C=N/NC(=O)c1ccccc1	nt	nt	i	nt	i	i
CCOC(=O)c1c(C)[nH]c(C)c1C(=O)COC(=O)/C=C/c1ccc(OC)cc1	i	i	i	i	i	i
COc1ccccc1-c1cc(C(F)(F)F)nc(N2CCCC2)n1	86	i	nt	i	i	i
Cc1cc(C)nc(SC2=CS(=O)(=O)c3ccccc32)n1	i	i	nt	i	i	i
CCOC(=O)C1C2COc3cc(OC)ccc3C2N2C(=O)c3cc(OC)ccc3NC(=O)[C@@]12C (some centres not stated)	i	i	nt	i	nt	nt
COC(=O)C1=NNC2(c3ccc(Cl)cc3)C(=O)N(c3ccc(Cl)cc3)C(=O)C12 (configuration not stated)	i	i	nt	i	i	45
CC1(C)OC2C(O1)[C@@H](CO)O[C@H]2n1cnc2c(N)ncnc21 (some centres not stated)	i	i	14	i	i	i
C[C@H]1CN([C@@H](C)CO)S(=O)(=O)c2ccc(C3=CCCC3)cc2O[C@H]1CN(C)C(=O)c1ccccn1	nt	nt	i	nt	nt	nt
COc1ccc(Oc2coc3cc(OC(=O)/C=C/c4ccccc4)ccc3c2=O)cc1	i	i	i	i	i	95
Cc1nnc(NC(=O)CSc2ccc(-c3ccccn3)nn2)s1	i	i	nt	68	nt	nt
Cc1cc(C(=O)COC(=O)CC2Sc3ccccc3NC2=O)c(C)n1-c1cccc(C(F)(F)F)c1 (configuration not stated)	i	i	i	i	i	i
c1ccc(-c2cnn3c(-c4ccccc4)c(-c4ccccc4)nc3n2)cc1	i	i	nt	i	+	i
COc1cc(/C=N/NC(=O)c2cccc([N+](=O)[O-])c2)ccc1O	nt	nt	12	nt	i	i
COc1ccc(/C=C/c2nc3sc4c(c3c(=O)o2)CCC4)cc1	nt	nt	nt	nt	+	i
CCOC(=O)CNC(=O)c1cccnc1	i	i	nt	nt	i	i
CC(C)CC(=O)/C(=C\c1ccc(Cl)cc1Cl)n1cncn1	i	i	nt	i	i	125
COCc1c(C(=O)NN=C(C)c2cccs2)nnn1-c1nonc1N	i	i	nt	i	nt	nt
C[C@@H]1CCCCO[C@H](CN(C)Cc2ccccc2)[C@@H](C)CN([C@@H](C)CO)C(=O)c2cc(NS(=O)(=O)c3ccc(F)cc3)ccc2O1	nt	nt	i	nt	nt	nt
CCCC(C)Sc1nc2c([nH]1)c(=S)n(C)c(=O)n2C (configuration not stated)	nt	nt	i	nt	i	38
O=C(Nc1ccc(OC(F)F)cc1)Nc1cccc(C(F)(F)F)c1	90	i	nt	i	i	i
Cc1cc(C(=O)CSc2nncn2C)c(C)n1-c1ccccc1	i	i	i	i	57	i
CC(C)COc1ccc(S(=O)(=O)n2cc(F)c(=O)[nH]c2=O)cc1	i	i	i	i	i	36
Cc1ccc(NN=C(C#N)C(=O)c2ccsc2)cc1	i	i	nt	i	nt	nt
CNC[C@H](CC1CCCCC1)NC[C@H](CO)NCCc1cccc(C(F)(F)F)c1	nt	nt	i	nt	i	i
